# Screening results: PubChem BioAssay, several laboratories
# V-ATPase pH: yeast V-ATPase proton transport regulation by pHLuorin. response, % at 10 µM. S. cerevisiae, pHLuorin cytosolic pH fluorescence. 0.37% of 350,000 active. AID 504577; in the data active = response mostly above about 7.3%, no sharp cut-off; inactive = mostly below about 5.4%; note: actives read high
# TIM10 inh: growth inhibitors of TIM10 yeast strain. S. cerevisiae TIM10 strain growth, BacTiter-Glo luminescence, 24 h. inhibition, % at 10 µM. 1.4% of 330,000 active;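 active = inhibition of 40% or more at the single tested concentration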;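 note: wild-type TIM10 isogenic control strain grown at permissive 25 °C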
# tim10-1 inh: growth inhibitors of tim10-1 mutant yeast; AID 463190; S. cerevisiae tim10-1 ts strain growth, BacTiter-Glo, 24 h; 2.2% of 330,000 active; inhibition, % at 20 µM;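 active = inhibition of at least 40%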;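 note: mutant grown at 25 °C; 0% = DMSO wells with yeast and 100% = wells holding no yeast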
# PfHsp90 set2: inhibits growth of yeast expressing Plasmodium falciparum Hsp90 | inhibition, % at 9.4 µM | 0.32% of 310,000 active | AID 504621 | S. cerevisiae expressing PfHsp90, BacTiter-Glo ATP, 48 h; yeast lacking PDR1 and PDR3 efflux regulators;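 active = every replicate shows inhibition above about 80%, whatever the replicate mean, limit read from the data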;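 note: 0% = DMSO neutral controls and 100% = 20 µM radicicol positive controls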
# tim23-1 inh: inhibits growth of tim23-1 mutant yeast; inhibition, % at 20 µM; S. cerevisiae tim23-1 growth, BacTiter-Glo luminescence, 24 h; 1.3% of 330,000 active; AID 463212;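 active = growth inhibition of the mutant yeast at or above 50%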;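 note: temperature-sensitive mutant grown at 25 °C; plate controls were DMSO-treated mutant yeast for no effect and medium wells lacking yeast for full effect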
# SKKanGAS inh: SKKanGAS growth inhibition; S. pyogenes SKKanGAS, kanamycin growth, BacTiter-Glo, 6 h; inhibition, % at 7.5 µM; 1.3% of 300,000 active; AID 1662;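 active = mean replicate score, as percent of positive control median, at least 50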;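 note: strain carries kanamycin resistance gene driven by streptokinase promoter and grows in 40 µg/ml kanamycin; loss of luminescence reflects streptokinase promoter inhibition or plain growth inhibition; 0% = median of DMSO wells and 100% = positive control at its reference dose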
# tim10-1 confirm: confirmation of tim10-1 mutant yeast growth inhibitors | shares compounds with tim10-1 inh | S. cerevisiae tim10-1 ts strain growth, BacTiter-Glo, 24 h | inhibition, % at 20 µM | 56% of 7,400 active;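 active = inhibition of yeast growth at or above a set limit in either of two repeat tests at 20 µM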;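 note: tim10-1 mutant grown at permissive 25 °C to find synthetic lethal compounds; 0% = DMSO yeast wells and 100% = medium wells without yeast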
# Starred values were filed as active, the others as inactive; ? = inconclusive; / = no result given. This is a sample that favours compounds with a hit; in the whole collection about 4.6% have one here.
SMILES,V-ATPase pH,TIM10 inh,tim10-1 inh,PfHsp90 set2,tim23-1 inh,SKKanGAS inh,tim10-1 confirm
CC(CNC(=O)COc1ccccc1)OC(=O)Nc1ccc(Cl)c(Cl)c1 (stereo not drawn),2,33,50*,5,41,-2,43*
CC1CCc2nc(NC(=O)c3ccco3)sc2C1 (stereo not drawn),1,39,45*,17,18,7,31*
Cc1ccc(C2CC2C(=O)NNC(=S)Nc2cccc(C)c2)cc1 (stereo not drawn),5,32,49*,/,23,-4,16
COc1ccc(S(=O)(=O)NCCc2ccc(F)cc2)cc1,-5,-2,17,/,28,-10,/
CCOC(=O)/C=C/C(=O)Nc1nccs1,-4,32,43*,19,34,17,40*
O=[N+]([O-])c1cccc(/C=N/n2c(C3CCCCC3)n[nH]c2=S)c1,0,16,26,-1,26,-4,/
Nc1nc(SCc2ccccc2Cl)nc2nc3c(cc12)CCCC3,-1,16,8,-8,12,0,/
CC(C)NC(=O)/C(C#N)=C/c1ccc2c(c1)OCCO2,-1,11,43*,4,30,0,34*
CCCOc1cccc(-c2cc(C(=O)NNC(=S)NCC)c3ccccc3n2)c1,0,33,54*,6,24,-17,50*
S=c1[nH]nc(COc2ccccc2)n1/N=C/c1ccccc1Br,-2,20,14,0,17,11,/
Cc1ccc2c(c1)CCCN2CC(=O)N(C)c1c(N)n(Cc2ccccc2)c(=O)[nH]c1=O,-6,8,5,18,6,/,/
O=C(/C=C/c1ccccc1)N(c1ccccn1)C1CCCCC1,-5,12,43*,-12,24,-2,25
O=C(CSc1nnnn1-c1ccccc1)N1CCCc2ccccc21,0,22,43*,-18,32,21,17
Cc1cc(C)cc(NC(=O)CSc2nc(N)c(NC(=O)c3cccs3)c(=O)[nH]2)c1,-1,-10,7,-17,10,-3,/
Cc1nc2ccc(Nc3nc4cc(S(=O)(=O)N5CCOCC5)ccc4o3)cc2s1,2,38,45*,6,33,6,34*
C=CCNC(=S)NNc1nc2c(c(=O)[nH]1)C1(CCCCC1)Cc1ccccc1-2,-2,39,52*,-12,31,12,42*
COc1ccc(S(=O)(=O)N2CCCCCC2)cc1C(=O)Nc1ccc(C(=O)N(C)C)cc1,-4,7,-7,/,-5,/,/
C[C@@H](NC(=O)c1[nH]cnc1C(=O)Nc1ccccc1)c1ccccc1,-4,2,-27,/,27,/,/
O=C(COC(=O)c1ccc(S(=O)(=O)C(F)F)cc1)Nc1ccccc1C(=O)NC1CC1,-1,0,-11,/,-8,/,/
N#C/C(=C/c1ccc(-c2ccc(Br)cc2)o1)C(=O)NC1CCCCC1,0,19,22,0,19,14,/
Cc1cc(C)c[n+](C2=C([O-])c3ccccc3C(=O)/C2=N\S(=O)(=O)c2cccs2)c1,-3,11,10,-16,11,?,/
COc1ccc(C(=O)N2CCC3(CC2)NCCc2[nH]cnc23)cc1,-2,10,-6,5,-13,0,/
C/C(=N\NC(=O)Cc1ccc(Cl)cc1)c1ccccc1O,-1,-7,-20,8,16,34,/
C=C1CCC[C@]2(C)C[C@H]3OC(=O)C(CNCC(C)C)[C@H]3CC12 (stereo partly drawn),3,3,42*,25,31,-3,36*
Cn1c(=NC(=O)c2ccco2)sc2ccccc21,-3,-3,-28,-4,21,9,/
SMILES,V-ATPase pH,TIM10 inh,tim10-1 inh,PfHsp90 set2,tim23-1 inh,SKKanGAS inh,tim10-1 confirm
Cc1cc(C)cc(NC(=S)NCc2ccc3[nH]c4c(c3c2)CCCC4)c1,0,35,41*,-25,39,18,26
FC(F)(F)c1nnc2ccc(N3CCCC3)nn12,-5,4,-7,/,2,-10,/
CC(C)Cn1c(=O)c2c(nc3n2CC(C)CN3Cc2ccccc2)n(C)c1=O (stereo not drawn),4,8,40*,-27,30,-9,7
COc1ccc(CNC(=O)[C@@H](NC(=O)C2CCN(C(=O)[C@@H](N)CC(C)C)CC2)C(C)C)cc1,1,-4,2,-2,-2,2,/
Cc1onc(-c2ccccc2)c1C(=O)NNC(=S)NC(=O)c1ccc(Cl)cc1Cl,-1,29,13,-23,-1,80*,/
Cc1c(C(=O)NC2CCCc3ccccc32)oc2ccccc12 (stereo not drawn),3,35,45*,-33,31,46,38*
O=C(COC(=O)c1ccc(O)cc1O)NC1CC1,2,6,9,-5,0,/,/
O=c1[nH]cnc2c1ncn2[C@@H]1O[C@H](COS(=O)(=O)O)[C@@H](O)[C@H]1O,1,-3,-11,/,9,/,/
CCOc1ccc(N2CC(C(=O)N3CCCc4ccccc43)CC2=O)cc1 (stereo not drawn),-1,14,41*,-1,35,4,20
CC(C)[C@H](NS(=O)(=O)c1cccc(Cl)c1)C(=O)OCC(=O)NC(=O)CN1CCCC1=O,1,-2,-17,/,-5,/,/
CC(Oc1ccccc1F)C(=O)NNC(=O)CCNC(=O)c1ccccc1Cl (stereo not drawn),12,7,1,-9,5,6,/
O=C(N/N=C/c1cc([N+](=O)[O-])ccc1N1CCNCC1)c1ccc([N+](=O)[O-])cc1,-4,6,7,18,9,9,/
Cc1cccc(-n2c(C)cc(C(=S)N3CCOCC3)c2C)c1C,3,15,44*,7,34,2,24
COc1ccc(/C=C2\CC/C(=C\c3ccc(OC)c(OC)c3)C2=O)cc1OC,-3,29,19,-3,31,6,/
Oc1c(Cl)cc(Cl)cc1/C=C/c1ccc2cccc(O)c2n1,2,26,43*,20,30,102*,33*
CNC(=O)c1c(NC(=O)c2ccc(S(=O)(=O)N3CCCCC3)cc2)sc2c1CCN(C(C)C)C2,2,3,-17,-2,-16,43,/
Cn1c(CNC(=O)C(Cc2ccccc2)NC(=O)c2ccccc2F)cc(=O)n(C)c1=O (stereo not drawn),-3,9,-4,4,11,-1,/
Cc1sc(N2CCN(S(=O)(=O)c3ccc4c(c3)NC(=O)CO4)CC2)nc1-c1ccccc1,1,11,47*,-158,-1,20,-20
COc1ccc(/C=N/NC(=O)COc2cc(C)cc(C)c2)cc1COC(C)=O,-2,-10,-9,-5,-2,-6,/
CN(C(=O)CSc1nc2ccccc2o1)C1CCCCC1,-3,0,7,/,17,/,/
